In the supplement of paper PMC7530171:
Structures can show the parent of a compound that is named as a salt. ± gives the standard deviation.

Each compound was assayed on THP-1 macrophages infected with Mycobacterium tuberculosis H37Rv (assay: intracellular M.tb growth inhibition relative to DMSO (0) and 4 uM bedaquiline (100); higher = stronger inhibition of intracellular bacterial growth). Conditions: 10 µM; 4 days.
Protocol: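 OICR kinase inhibitor library screened in duplicate at 10 uM against THP-1 macrophages (PMA-differentiated) infected with M. tuberculosis H37Rv-pTEC27 (tdTomato RFP), 4 days at 37 C. Rows with complete host cell loss (placeholder inhibition 0, cell loss 100) were removed.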

Row | SMILES | intracellular M.tb growth inhibition
1 | Cn1cnc2c(NCc3ccccc3)nc(NCCO)nc21 [Olomoucine] | -10.5 ± 23%
2 | CC1=C(C(=O)Nc2cc3cn[nH]c3cc2F)C(c2ccc(C(F)(F)F)cc2)CC(=O)N1 (stereo not given) | -101 ± 100%
3 | COc1cc(SC)ccc1C(=O)N1CCC(Cc2ccccc2)CC1 | 41.8 ± 12%
4 | N#Cc1c(NC(=O)c2cccc3ccccc23)sc2c1CCCC2 | -226 ± 330%
5 | CC(C)(C)n1nc(-c2cccc3ccccc23)c2c(N)ncnc21 [1-Naphthyl PP1] | 21.2 ± 3.2%
6 | CN(C)CC(C)(C)CNc1nn2c(-c3ccccc3)nnc2cc1C1CCC1 | -56.3 ± 120%
7 | CCCS(=O)(=O)Nc1ccc(F)c(C(=O)c2c[nH]c3ncc(Cl)cc23)c1F | 30.7 ± 35%
8 | Cc1cc(C(=O)Nc2cc(Nc3ccc4c(/C=C/c5ccccn5)n[nH]c4c3)ccc2F)n(C)n1 | -16.4 ± 71%
9 | COc1nccc(-c2c(-c3ccc(F)cc3)ncn2C2CCC(O)CC2)n1 (stereo not given) | 1.01 ± 15%
10 | Nc1ncnc2nc(-c3ccc(N4CCOCC4)nc3)cc(-c3cccc(Br)c3)c12 [ABT-702 dihydrochloride] | 29.6 ± 24%
11 | Cc1cccc(-c2[nH]c(C(C)(C)C)nc2-c2ccc3c(c2)OCO3)n1 | -67.3 ± 53%
12 | CN(C)Cc1cccc(N=C(c2ccccc2)c2c(O)[nH]c3cc(C(=O)N(C)C)ccc23)c1 | -213 ± 320%
13 | Cc1nc(N)sc1-c1ccnc(Nc2ccc(N3CCOCC3)cc2)n1 | 13.1 ± 18%
14 | CN1CCC(Nc2ncc3ncnc(Nc4ccc(F)c(Cl)c4)c3n2)CC1 [BIBX 1382 dihydrochloride] | 64.2 ± 13%
15 | CCN(CC)CCCCNc1ncc2cc(-c3cc(OC)cc(OC)c3)c(NC(=O)NC(C)(C)C)nc2n1 | 34.4 ± 29%
16 | NC(=O)c1ccc(-c2nc(-c3ccc4c(c3)OCCO4)c(-c3ccccn3)[nH]2)cc1 | -106 ± 81%
17 | C#Cc1cccc(Nc2ncnc3cc(OCCOC)c(OCCOC)cc23)c1 [Erlotinib HCl] | -17.4 ± 52%
18 | S=C(NCc1ccc2c(c1)OCO2)N1CCN(c2ncnc3c2oc2ccccc23)CC1 | -35.5 ± 71%
19 | COc1cccc2cc(-c3nc([C@H]4CC[C@H](C(=O)O)CC4)n4ncnc(N)c34)[nH]c12 [OSI-027 hydrochloride] | -318 ± 370%
20 | CNC(=O)c1cc(Oc2ccc(NC(=O)Nc3ccc(Cl)c(C(F)(F)F)c3)c(F)c2)ccn1 | 50.6 ± 65%

Row | SMILES | intracellular M.tb growth inhibition
21 | Nc1nccc(Oc2ccc(NC(=O)c3c[nH]cc(-c4ccc(F)cc4)c3=O)cc2F)c1Cl | 37 ± 33%
22 | COc1cc2ncnc(Nc3ccc(O)c(Br)c3)c2cc1OC | 13.5 ± 42%
23 | CC(C)(C)c1nc2c3cc[nH]c(=O)c3c3cc(F)ccc3c2[nH]1 [Merck-5] | -268 ± 290%
24 | OCCn1cc(-c2ccc3c(c2)CC/C3=N\O)c(-c2ccncc2)n1 | -91.1 ± 160%
25 | CC#CC(=O)Nc1ccc2ncnc(Nc3cccc(Br)c3)c2c1 | 3.12 ± 4.4%
26 | Cc1ccc(F)c(NC(=O)Nc2ccc(-c3cccc4[nH]nc(N)c34)cc2)c1 | -14.6 ± 21%
27 | CN(C)C/C=C/C(=O)Nc1cc2c(Nc3ccc(F)c(Cl)c3)ncnc2cc1O[C@H]1CCOC1 | 18.3 ± 3%
28 | Nc1nc(OCC2CCCCC2)c2[nH]cnc2n1 | -15.1 ± 19%
29 | Cc1[nH]c(/C=C2\C(=O)Nc3ccc(S(=O)(=O)Cc4c(Cl)cccc4Cl)cc32)c(C)c1C(=O)N1CCC[C@@H]1CN1CCCC1 | 51 ± 13%
30 | O=C(C=Cc1ccccc1)NC(NC(=S)Nc1ccc(Cl)cc1)C(Cl)(Cl)Cl (stereo not given) | 12.9 ± 18%
31 | CCc1cc(Nc2nccc(-c3c(-c4ccc(OC)c(C(=O)Nc5c(F)cccc5F)c4)nc4ccccn34)n2)c(OC)cc1N1CCC(N2CCN(S(C)(=O)=O)CC2)CC1 | -49.9 ± 68%
32 | Cn1c(=O)n(-c2ccc(C(C)(C)C#N)cc2)c2c3cc(-c4cnc5ccccc5c4)ccc3ncc21 | 26.6 ± 26%
33 | COc1cc2ncnc(Nc3cccc(Cl)c3)c2cc1OC [Tyrphostin AG 1478 mesylate] | 2.11 ± 14%
34 | Cc1ccc(S(=O)(=O)Nc2nc3ccccc3nc2Nc2ccc3nsnc3c2)cc1 | -56.4 ± 99%
35 | CC(C)N(CCC(=O)c1ccc2ccccc2c1)Cc1ccccc1 | 22.8 ± 6.8%
36 | COc1cc(F)c(F)c(Nc2ccc(I)cc2F)c1NS(=O)(=O)C1(C[C@H](O)CO)CC1 | 44.7 ± 27%
37 | C=CCn1c(=O)c2cnc(Nc3ccc(N4CCN(C)CC4)cc3)nc2n1-c1cccc(C(C)(C)O)n1 | -188 ± 280%
38 | CNC(=O)c1ccccc1Sc1ccc2c(/C=C/c3ccccn3)n[nH]c2c1 [Axitinib] | 33.9 ± 1.6%
39 | Cc1nc2sccn2c(=O)c1CCN1CCC(=C(c2ccccc2)c2ccc(F)cc2)CC1 | 58.1 ± 4.4%
40 | CC(C)[C@H](CO)Nc1nc(Nc2ccc(C(=O)O)c(Cl)c2)c2ncn(C(C)C)c2n1 [Purvalanol B] | 2.54 ± 10%
